According to the supplement of paper PMC6555819:

system: VDR:RXRa (NR concentration 270 nM, RXRa partner concentration 90 nM); assay: PBM binding z-score (relative to random genomic background probes); higher = stronger binding; sequences stand for … in GC…GCGATTGACAGCGTAGAATGAAGG
Procedure: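 Protein-binding microarray (Agilent 4x180K custom design, double-stranded 60-nt probes: 5' GC cap, 34-nt variable region, 24-nt constant primer region; full probe sequence given). Purified or IVT nuclear receptor:RXRα heterodimers (3:1 NR:RXRα, mostly 270:90 nM) or homodimers were incubated for 1 h in PBS with 2% milk and no ligand, then detected with Alexa488 antibodies. Fluorescence from o1-orientation probes (~5 replicates averaged) was converted to z-scores against 500 random hg19 background probes. Variable regions are seed direct-repeat (DR0–DR5) sites, all their single-nucleotide variants and half-site ablations.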

Sequence	PBM binding z-score
TCTTGTAGATCATCAGGTTAAGAAAGCTGGCCAA	0.814
ACTCGGAGGACAAAGGTCAGAGTTACGCCAGTGA	3.42
CCTTACGGGTCACCGACAGGTTATAGCATTTGGA	4.44
AGAACGAGGGCACGCTGAGTTTATAGCAGAGTAG	3.94
GCGACTGGGGCAAAGCACGTTACCATAAGGTTGG	-0.469
TTACCAGGGTGAAGGTCGTTGATCCCTCTGTAGA	1.65
TAGCTTAGGTCATGGGCCAGTATACCACGCGAAC	2.15
GCTGCTAGGTCAACTGCTGGTCAGCTAAAGCTCG	1.38
AGTCAAAGTTCATCTACGTAACGTAAGATATGCT	4.77
TCTATTAGTTGATTAGCGCAACCGAAACAGCGGA	0.694
ATCGCAAGGTCGAAGGTGAGTATACCCACCCGAA	1.8
TCTCCGAGGACACGAAGGTCAGAGCTTTCCAGAG	2.69
CGGCCAAGGTCAGCAGGTCAGTGAAAGCGACGTG	3.8
TCTGTTAGTTGAAGGGCAACCGACGAGTCCGTTT	0.902
TCTAGTTGGACAAAGGTCACACACTCGAAATGCG	5.09
AGTCAAAGTTCATCTAGTTAACGTAAGATATGCT	4.86
GCTGCTAGGTCAACTGATGGTCAGTTAAAGCTCG	1.85
TCTATTAGTTGATTATGGCAACCGAAACAGCGGA	1.08
ATACCAAGGTGATCGAGAGGTCGTTGATACTAAC	3.02
GGAAGGAGGGCAAAGTTGATAGCATCTGTCGACG	0.964

Sequence	PBM binding z-score
GCTGCTAGGTCAACGGATGGTCAGCTAAAGCTCG	0.92
TCGAGTAGGTTTCCAATGGGGCATTCAGCTTTCT	-0.464
TCATATAGGTAAAAAGGTGAAAGTCCGTAAGTTA	1.61
CGAACTAGGTCATCCAAGACAGTGAATACATTGA	2.57
GCTATTAGTTGGAAGGGCAACCGAATGATTCTCG	-0.223
GCGACTGGGGTATCAGCAGGTTACCATAACTTAA	-0.202
CTGACTGGGGCATAAGGTTACCATAAGCCAGCCC	0.451
TAGCCTAGGTCATTCAGTGGCCAGTATAGAAAGC	2.43
CGTAAAAGTTCAACTAAGGTAACGTAAAGCACGC	4.33
CCGACTGCGGCAAAGGTTACCATACTCAGTACGA	0.959
ATCGAAAGGGCGAAGGTGAGTATACCCACCCGAA	0.347
CGAACTAGGTCCTCCAGGACAGTGAATACATTGA	-0.247
CTTACTGGGCCATTCAGAGGTCATTGATCATATG	4.23
GCTTGTAGATCAAGGTTAAGTAAGACTAAGCTAA	0.257
GTTTACGGGTCAAAGGTTATAGCATGAATAGAAT	5.82
ATCGAAAGGCCGTGAGGTGAGTATACAGAAAGGC	-0.0584
CATACAGGGTCAGCAAGGCCAGAGTAGGGACGGC	5.7
CCACACAGGTGAGAAGGTAACTCAGCCTCGATTA	0.0106
TAGCCTAGGTCATTCAGGTGCCAGTATAGAAAGC	3.1
CCTAGGTGGTCAGGAGGTCACACACCGGATATGA	3.76
